Data on 66 compounds can be found in ChEMBL document CHEMBL3988442, “University of Dundee, Small-Polar-MMV Screening Library” (2021).

Out of some 48,000 compounds screened, about 13,000 (27%) showed an effect of 50% or more. This is one part of the list.

The subject of this test is Wolbachia pipientis. Nature of the test: Anti-Wolbachia Cell-Based Screen. The format is functional. Also noted: scale not given: in the data most compounds retested in dose-response had high values. Conditions: 5 µM.
As to `CCNC(=O)CCC(=O)NC(Cc1ccccc1)c1sccc1C` (stereo unspecified), the “Percent Effect” value is -7.516%.
As to `CCOC(=O)N1CCN(C(=O)Cn2ccc3ncccc3c2=O)CC1`, the “Percent Effect” value was -21.73%.
To `CCn1c(CC2CCN(C(=O)c3cc(C(C)C)nn3C)CC2)n[nH]c1=O` belongs 0.9199%; to `Cc1ccc(CN2CCN(Cc3ccncc3)[C@@H]3CS(=O)(=O)C[C@@H]32)cc1`, 9.085%.
Turning to `COCCN1CCc2ncnc(OC(C)C)c2CC1.O=C(O)C(F)(F)F`, the “Percent Effect” value was found to be 107.2%.
Turning to `CN(C)C(=O)CN1C(=O)CO[C@@H]2CN(c3ccccn3)C[C@H]21.O=C(O)C(F)(F)F`, the “Percent Effect” value turned out to be -2.034%.
With `CCN1CCN(c2ccc(CNC(=O)c3c(C)noc3C)cn2)CC1`, the “Percent Effect” value was 9.474%.
As for `CC(C)c1cc(C(=O)N2CCC3(CCc4ccccc4C(=O)N3)C2)on1` (stereo unspecified), the “Percent Effect” value amounted to 142.6%.
In the case of `COC(=O)c1sccc1S(=O)(=O)N1CCC(Oc2cccnn2)CC1`, the “Percent Effect” value is given as 13.23%.
Regarding `CC(C)SCCNC(=O)c1cccc2ccnn12`, the “Percent Effect” value is 5.28%.
Regarding `CCc1cnc(C)nc1NCCC(=O)N1CCC(C)CC1`, the “Percent Effect” value is listed as -0.3722%.
Consider `COc1ccc(CN2C[C@@H]3CN(C(=O)c4ccsc4)C[C@@H]3C2=O)cc1`, for which the “Percent Effect” value is on record as -7.26%.
Turning to `CCOC(=O)N1CCN(C(=O)C(C)n2ccnc2C(C)C)CC1` (stereo unspecified), the “Percent Effect” value is -18.05%.
In the case of `Cc1ccccc1COCCOCn1c(C)cc(=O)[nH]c1=O`, the “Percent Effect” value was 116.8%.
In the case of `COCC(=O)N1CCC2(CC1)CC(=O)N(Cc1ccc(Cl)cc1)C2`, the “Percent Effect” value is -7.837%.
Take `O=C1NCCCCC1Sc1ccc(F)cc1F` (stereo unspecified): the “Percent Effect” value was 103.3%.
In the case of `Cn1cc(C2(C)CN(C(=O)Nc3ccccc3F)CCO2)cn1` (stereo unspecified), the “Percent Effect” value was found to be 1.448%.
As to `COCC(C)NCc1ccc2[nH]c(C)c(C)c2c1` (stereo unspecified), the “Percent Effect” value is reported as 5.235%.
Then `CC(C)C(NC(=O)c1ccc(=O)[nH]c1)c1nnc2n1CCNCC2` (stereo unspecified), with 5.765%; and `COc1cccc(CCCNC(=O)N2CCC(O)(C(F)(F)F)C2)c1` (stereo unspecified), with -22.68%; and `O=C(Cn1cc(Cl)cn1)Nc1ccc2c(c1)OCCCO2`, with -3.42%.
Regarding `Cc1ccc(N2C(=O)N[C@@H]3CCN(C(=O)C4CC4)[C@@H]3C2=O)cc1`, the “Percent Effect” value is on record as 11.16%.
For `CC(C)C(C(=O)N1CCC(Nc2cccnn2)CC1)n1cncn1` (stereo unspecified), the “Percent Effect” value is recorded as 1.287%.
Turning to `Cl.O=C(Nc1ccccc1F)C1=NOC2(CCNCC2)C1`, the “Percent Effect” value was 2.616%.
As for `CCN(CC)Cc1ccc(C(=O)NC2CCc3ccccc32)o1` (stereo unspecified), the “Percent Effect” value was -6.624%.
Then `CC(C)(C)c1ncc(C(=O)NCCNC(=O)c2cccs2)s1`, with 110.8%.
On to `Cc1n[nH]c(CCC(=O)N2CCOC(Cc3ccc(F)cc3)C2)c1C` (stereo unspecified), for which the “Percent Effect” value stood at 14.83%.
To `O=C1CN(c2ccc(CNC(=O)NCC3CCOC3)cc2)CCN1` (stereo unspecified) belongs 100.4%; to `COC(=O)NCC(=O)N(C)Cc1csc(-c2cccs2)n1`, -9.296%; to `CN1CCC(N(C)C(=O)CSc2ccc(F)c(F)c2)C1=O` (stereo unspecified), -7.197%.
To `Cc1nsc(NC(=O)N2CCC(C(C)(C)O)CC2)n1` belongs -12.37%; to `Cc1ccc2c(n1)N(CCn1cccn1)CCN(C1CCOCC1)C2.O=C(O)C(F)(F)F.O=C(O)C(F)(F)F`, 93.94%; to `COCC(=O)N1CCC(c2nc3ccc(-c4ccncc4)cn3n2)CC1.O=C(O)C(F)(F)F`, 3.081%.
Regarding `CCc1ncnc2c1CCN(Cc1ccc3c(c1)OCO3)CC2.O=C(O)C(F)(F)F`, the “Percent Effect” value worked out at 106.3%.
Consider `Cc1ccc(S(=O)(=O)NC(C)(C)CN)c(F)c1.Cl`, for which the “Percent Effect” value is listed as -7.288%.
On to `O=C(c1ccncc1F)N1C[C@H]2CC[C@@H]1CN(Cc1cccnc1)C2`, for which the “Percent Effect” value is given as -17.68%.
Consider `Cc1ccc(-c2cc(N)c(=O)n(C(C)C(=O)NC(C)C)n2)o1` (stereo unspecified), for which the “Percent Effect” value is reported as 115.3%.
On to `CCN(Cc1ccoc1)C(=O)NC1CCN(CC2CC2)C1` (stereo unspecified), for which the “Percent Effect” value is listed as -6.123%.
Take `CCc1nnc2n1CC(CNCc1ccncc1)CC2` (stereo unspecified): the “Percent Effect” value turned out to be -8.895%.
On to `CN(C)c1ncnc2c1CCN(Cc1nccs1)CC2.O=C(O)C(F)(F)F`, for which the “Percent Effect” value is recorded as 13.78%.
To `Cc1noc2nc(C3CCN(CC4CCCCC4)CC3)cc(C(F)F)c12.Cl` belongs 130.1%; to `Cc1occc1C(=O)NCC(=O)NCCCOc1ccc(F)cc1`, -8.265%; to `CCOc1ccc(CC(=O)N(CCC(=O)OC)CC2CCCO2)cc1` (stereo unspecified), 5.007%.
For the compound `Oc1ccc(-c2c(-c3ccccc3)ncn2C[C@H]2CCCN2)cc1`, the “Percent Effect” value stood at -6.352%.
Then `Cc1nc(C)c(CN2CCOC[C@H](Oc3cnccn3)C2)s1`, with -6.668%; and `COc1cc(C)ccc1C(=O)N1C[C@@H](CN(C)CCO)[C@@H](CO)C1`, with -2.888%.
On to `CCc1cnc(N2CCN(CC(=O)Nc3c(C)n[nH]c3C)CC2)s1`, for which the “Percent Effect” value is -15.52%.
`c1ccc(Cc2noc(CN3CCCC(Cn4cncn4)C3)n2)cc1` (stereo unspecified): the “Percent Effect” value turned out to be 97.1%.
Regarding `O=c1[nH]nc2c(S(=O)(=O)N3CCCCC3)cccn12`, the “Percent Effect” value was 132.6%.
Then `Cc1nnc(CN(Cc2ccc3c(c2)OCO3)C2CCC(C)CC2)o1` (stereo unspecified), with 119.4%; and `Cc1cc(C(=O)N2CCN(CC(O)Cn3cccn3)CC2)c(C)o1` (stereo unspecified), with 3.42%.
`CC(C)CN1CCC2(CCN(CC3CC3)CC2)C1=O.O=C(O)C(F)(F)F`: the “Percent Effect” value is on record as 3.548%.
As for `CN(CCCNS(=O)(=O)N1CCC2(CC1)OCCO2)c1ccccc1`, the “Percent Effect” value is 15.24%.
As for `Cc1nn(C)c(C)c1CN(Cc1cccn1-c1ccccn1)C(C)C`, the “Percent Effect” value was -9.247%.
Then `Cn1c(CCNC(=O)C2CCCN(C3CCOCC3)C2)n[nH]c1=O` (stereo unspecified), with -0.6939%; and `CCN1CCC(NC(=O)CNC(C)Cn2cccn2)CC1` (stereo unspecified), with 5.956%.
On to `CNc1cc(C2CCCN2Cc2ccccc2OCC(=O)O)ccn1` (stereo unspecified), for which the “Percent Effect” value was -5.445%.
Turning to `CC(=O)Nc1ccc(CCC2(NC(=O)C3CCCO3)CCCCC2)cn1` (stereo unspecified), the “Percent Effect” value is 144.1%.
`CSc1nc(C2CC2)nc(C)c1C(=O)NCc1cc(C)on1`: the “Percent Effect” value is reported as -0.6929%.
On to `CCCNC(=O)NC(=O)CN(CC(C)O)c1ccccc1` (stereo unspecified), for which the “Percent Effect” value is recorded as 5.048%.
Turning to `Cc1cnc(N)nc1N1CCN(CCCO)CC1`, the “Percent Effect” value is given as -5.518%.
Take `Cc1cc2ncc(CN(C)C)c(C3CCN(C)CC3)n2n1`: the “Percent Effect” value was determined as 76.44%.
For `CNC(=O)C1CN(C(=O)c2ccncc2)CCN(S(C)(=O)=O)C1` (stereo unspecified), the “Percent Effect” value is on record as 113%.
On to `O=C(O)C(F)(F)F.c1cnc(N2CC[C@@H](OCC3CC3)[C@@H]2Cc2cccnc2)nc1`, for which the “Percent Effect” value was found to be 125.6%.
As to `Cc1cc(CN2C[C@H]3CC[C@@H]2CN(Cc2c(C)noc2C)C3)ccc1F`, the “Percent Effect” value was determined as -0.5585%.
Turning to `Cc1ncc(CN(C)C2CCCN(c3cccnn3)C2)s1` (stereo unspecified), the “Percent Effect” value was found to be 87.88%.
